High-throughput results deposited in PubChem BioAssay by several laboratories.
cardiac RTF act: cardiac RTF calcium sensitivity activators, primary screen, biochemical, IANBD-TnC fluorescence, EC20 calcium; Troponin I, cardiac muscle (Homo sapiens) + Troponin T, cardiac muscle (Homo sapiens) + …; IANBD-labeled TnC RTF fluorescence at EC20 calcium; 0% EC20 calcium, 100% full calcium; activation, % at 7.2 µM; 340,000 compounds, 0.24% hits; AID 493008, 2010;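 active = activation above the mean over all tested compounds plus 3 SD, cut at about 30% in these data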;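 also: rise in fluorescence read as greater calcium sensitivity of cardiac thin filaments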
Keap1-Nrf2 PPI: Keap1-Nrf2 protein-protein interaction inhibitors, primary screen, biochemical, fluorescence polarization, single point. Kelch-like ECH-associated protein 1 (Homo sapiens), Q14145. Keap1 Kelch-Nrf2 peptide fluorescence polarization, 1536-well. inhibition, % at 9.4 µM. 340,000 compounds, 0.15% hits; in the data active = inhibition above about 12%;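 also: human Keap1 Kelch domain with fluorescein labeled Nrf2 9mer peptide probe; 0% = neutral control wells and 100% = peptide positive control; higher means more block of Keap1 binding to Nrf2 peptide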
Target sequence (Q14145 whole entry, looked up, the tested form may be a part): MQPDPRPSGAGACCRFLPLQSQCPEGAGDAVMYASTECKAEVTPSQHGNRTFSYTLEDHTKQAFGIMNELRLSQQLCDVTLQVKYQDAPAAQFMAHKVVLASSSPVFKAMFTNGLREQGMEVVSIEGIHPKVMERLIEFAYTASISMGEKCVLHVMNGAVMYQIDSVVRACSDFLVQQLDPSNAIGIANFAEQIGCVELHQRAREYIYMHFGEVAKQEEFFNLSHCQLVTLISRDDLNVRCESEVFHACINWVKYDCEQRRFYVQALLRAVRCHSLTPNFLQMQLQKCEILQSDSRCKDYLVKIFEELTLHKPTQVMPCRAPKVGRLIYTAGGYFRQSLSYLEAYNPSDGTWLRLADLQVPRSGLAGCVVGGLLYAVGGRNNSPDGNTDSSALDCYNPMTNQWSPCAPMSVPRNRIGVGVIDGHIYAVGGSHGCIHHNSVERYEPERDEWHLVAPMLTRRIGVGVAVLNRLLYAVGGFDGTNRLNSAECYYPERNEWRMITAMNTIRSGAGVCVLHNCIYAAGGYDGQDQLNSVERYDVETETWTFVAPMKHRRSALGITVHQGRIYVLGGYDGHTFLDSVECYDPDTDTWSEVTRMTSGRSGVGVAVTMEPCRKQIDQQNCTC
Cardiac RTF inh: cardiac RTF calcium sensitivity inhibitors, primary screen, biochemical, IANBD-TnC fluorescence, EC70 calcium | IANBD-labeled cardiac RTF, Ca2+ fluorescence | inhibition, % at 7.15 µM | 340,000 compounds, 0.12% hits | AID 493244, 2011;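 active = inhibition above the mean inhibition of all tested compounds plus 3 SD, cut at about 17% in these data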;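 also: assay run at fixed EC70 calcium of 1.6 mM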
LANA DNA inh: inhibitors of KSHV C-LANA binding to DNA, primary screen, biochemical, fluorescence polarization, FAM-LBS DNA, MBP-C-LANA, single point. Kaposi's sarcoma herpesvirus LANA C-terminal domain (residues 932-1162) DNA binding. inhibition, % at 9 µM. 340,000 compounds, 0.078% hits. AID 504423, 2011;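 active = highest replicate inhibition at or above 60% at 9 µM, even if other replicates fall short; inactive = all replicates below 60% inhibition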;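 also: 0% = neutral control wells and 100% = 4 µM acridine orange control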
Active calls of the source: *. Only some compounds are listed: those with a hit (about 0.5% of all), similar ones and a draw of the others.

What do the screens show for `CN(NC(=O)CN1C(=O)c2ccccc2C1=O)C1=NS(=O)(=O)c2ccccc21`?
cardiac RTF act: -10; Keap1-Nrf2 PPI: 2; Cardiac RTF inh: -9; LANA DNA inh: -2

How did CCN(CC)c1ccc(/C=C(\C#N)C(N)=O)cc1 do in these assays?
cardiac RTF act: 7; Keap1-Nrf2 PPI: -16; Cardiac RTF inh: -3; LANA DNA inh: -1

Results for CC(=O)c1ccc2c(c1)C1C=CCC1C(c1ccncc1)N2 (stereo unspecified) ?
cardiac RTF act: 1; Keap1-Nrf2 PPI: -6; Cardiac RTF inh: -6; LANA DNA inh: 3

What do the screens show for `Nc1cc2c(cc1Cl)-c1ccccc1C2=NO`?
cardiac RTF act: -7; Keap1-Nrf2 PPI: -5; Cardiac RTF inh: 6; LANA DNA inh: -2

What do the screens show for `CC(C)CC1C(C#N)=C(N)SC(N)=C1C#N`?
cardiac RTF act: 42*; Keap1-Nrf2 PPI: -82; Cardiac RTF inh: -37; LANA DNA inh: -11

How did COc1ccccc1N1C(C)=CC(=C(C#N)c2nc3ccccc3s2)C=C1C do in these assays?
cardiac RTF act: 53*; Keap1-Nrf2 PPI: 2; Cardiac RTF inh: -44; LANA DNA inh: 2

Results for COc1cc(/C=C(\C#N)c2nc3ccccc3o2)ccc1O ?
cardiac RTF act: 50*; Keap1-Nrf2 PPI: -34; Cardiac RTF inh: -78; LANA DNA inh: -39

What do the screens show for `COc1ccc(OC)c(/C=C2/Sc3ccccc3C2=O)c1`?
cardiac RTF act: 37*; Keap1-Nrf2 PPI: -5; Cardiac RTF inh: -60; LANA DNA inh: 1

Results for O=C(COC(=O)/C=C/c1ccc([N+](=O)[O-])cc1)Nc1ccc2[nH]c(=O)[nH]c2c1 ?
cardiac RTF act: 13; Keap1-Nrf2 PPI: 5; Cardiac RTF inh: -11; LANA DNA inh: -2

What do the screens show for `CN1/C(=C\C=C2/SC(=S)N(CC(=O)O)C2=O)C(C)(C)c2ccccc21`?
cardiac RTF act: 773*; Keap1-Nrf2 PPI: -400; Cardiac RTF inh: inactive; LANA DNA inh: -95

Results for NC(=O)Cn1cnc2nc3n(c2c1=O)CCC3 ?
cardiac RTF act: 3; Keap1-Nrf2 PPI: -3; Cardiac RTF inh: -4; LANA DNA inh: 0

Results for COc1ccc(-c2csc(NC(=O)CSc3nc(C)nc4sc(C(=O)O)c(C)c34)n2)cc1 ?
cardiac RTF act: 0; Keap1-Nrf2 PPI: 2; Cardiac RTF inh: 3; LANA DNA inh: 103*

Results for O=C(NC1CC1(c1ccccc1)c1ccccc1)c1ccccc1 (stereo unspecified) ?
cardiac RTF act: 0; Keap1-Nrf2 PPI: -5; Cardiac RTF inh: -10; LANA DNA inh: -1

How did COc1ccc(-c2noc(CCC(=O)NCCc3ccccc3)n2)cc1 do in these assays?
cardiac RTF act: 38*; Keap1-Nrf2 PPI: -6; Cardiac RTF inh: -4; LANA DNA inh: 2

Results for CC1=CC(=C(C#N)c2nc3ccccc3s2)C=C(C)N1c1ccc(F)cc1 ?
cardiac RTF act: 110*; Keap1-Nrf2 PPI: -2; Cardiac RTF inh: -7; LANA DNA inh: -3

How did CC(=O)OCCn1c2nc(=O)[nH]c(=O)c-2nc2cc(C)c(C)cc21 do in these assays?
cardiac RTF act: active; Keap1-Nrf2 PPI: 156*; Cardiac RTF inh: inactive; LANA DNA inh: 163*

How did Cc1c2cc(O)c(=O)cc-2oc2cc(O)c(O)cc12 do in these assays?
cardiac RTF act: 109*; Keap1-Nrf2 PPI: 121*; Cardiac RTF inh: -20; LANA DNA inh: 164*

How did CCN(CC)c1ccc(/C=C(\C#N)C(N)=S)cc1 do in these assays?
cardiac RTF act: 200*; Keap1-Nrf2 PPI: -57; Cardiac RTF inh: -282; LANA DNA inh: -9

How did N#CC1=C(N)SC(N)=C(C#N)C1Cc1ccccc1 do in these assays?
cardiac RTF act: 43*; Keap1-Nrf2 PPI: -24; Cardiac RTF inh: -73; LANA DNA inh: -5

Results for Cc1cc(C)nc(NC(=O)c2c(Cl)cccc2Cl)n1 ?
cardiac RTF act: -1; Keap1-Nrf2 PPI: -1; Cardiac RTF inh: 5; LANA DNA inh: 85*

How did Cc1ccc2c(C)c(C(=O)N3CCCC(C(N)=O)C3)oc2c1C (stereo unspecified) do in these assays?
cardiac RTF act: 1; Keap1-Nrf2 PPI: -4; Cardiac RTF inh: 0; LANA DNA inh: -1

Results for CC(OC(=O)CCc1nc2ccccc2c(=O)[nH]1)C(=O)Nc1cccc(C(F)(F)F)c1 (stereo unspecified) ?
cardiac RTF act: 10; Keap1-Nrf2 PPI: 0; Cardiac RTF inh: 0; LANA DNA inh: 0

What do the screens show for `CCCOc1ccc(N)cc1N`?
cardiac RTF act: 32*; Keap1-Nrf2 PPI: 1; Cardiac RTF inh: -47; LANA DNA inh: 3

How did O=C1C(Cl)=C(Nc2ccccc2)C(=O)c2ccccc21 do in these assays?
cardiac RTF act: -11; Keap1-Nrf2 PPI: 3; Cardiac RTF inh: -5; LANA DNA inh: 2

Results for CC(C)CC1C(C#N)=C(N)Oc2n[nH]c(-c3ccccc3)c21 (stereo unspecified) ?
cardiac RTF act: -3; Keap1-Nrf2 PPI: 5; Cardiac RTF inh: -7; LANA DNA inh: -2

Results for CC(/C=C/c1ccc(N(C)C)cc1)=N/N=C1/NC(=O)CC(C(=O)Nc2ccc(Cl)cc2)S1 (stereo unspecified) ?
cardiac RTF act: 32*; Keap1-Nrf2 PPI: 1; Cardiac RTF inh: -5; LANA DNA inh: 1

How did Cc1ncc([N+](=O)[O-])n1S(=O)(=O)c1ccc2c(c1)OCCO2 do in these assays?
cardiac RTF act: -6; Keap1-Nrf2 PPI: 3; Cardiac RTF inh: 3; LANA DNA inh: 0

How did N#CC1=C(N)SC(N)=C(C#N)C1CCc1ccccc1 do in these assays?
cardiac RTF act: 39*; Keap1-Nrf2 PPI: -21; Cardiac RTF inh: -55; LANA DNA inh: -5

How did O=C(Nc1ccncc1)c1cccc(S(=O)(=O)N2CCCC2)c1 do in these assays?
cardiac RTF act: 2; Keap1-Nrf2 PPI: -5; Cardiac RTF inh: -5; LANA DNA inh: -2

How did CCOC(=O)c1ccc(NS(=O)(=O)c2c(C)[nH]c(C)c2C(=O)N2CCCCC2)cc1 do in these assays?
cardiac RTF act: -6; Keap1-Nrf2 PPI: -3; Cardiac RTF inh: -1; LANA DNA inh: 0

Results for N#C/C(=C\c1ccc(O)cc1)c1nc2ccccc2o1 ?
cardiac RTF act: 0; Keap1-Nrf2 PPI: inconclusive; Cardiac RTF inh: -2; LANA DNA inh: -3

Results for COc1cc(OC)c(-c2c3cc(O)c(=O)cc-3oc3cc(O)c(O)cc23)cc1OC ?
cardiac RTF act: 894*; Keap1-Nrf2 PPI: -199; Cardiac RTF inh: -488; LANA DNA inh: -32

What do the screens show for `Cc1[nH]nc2c1C(Cc1ccccc1)C(C#N)=C(N)O2` (stereo unspecified)?
cardiac RTF act: -1; Keap1-Nrf2 PPI: -2; Cardiac RTF inh: -17; LANA DNA inh: 0

How did O=C(CC1C(=O)N(c2ccc(Cl)cc2)C(=S)N1CCc1ccncc1)Nc1ccc(F)cc1 (stereo unspecified) do in these assays?
cardiac RTF act: 39*; Keap1-Nrf2 PPI: -5; Cardiac RTF inh: 1; LANA DNA inh: 0

Results for COc1ccc(-n2c(O)c(/C=N/NS(=O)(=O)c3ccc(C)cc3)c3ccccc3c2=O)cc1OC ?
cardiac RTF act: 59*; Keap1-Nrf2 PPI: -133; Cardiac RTF inh: -75; LANA DNA inh: -12
